Experimental data taken from PubChem BioAssay AID1159580 (chemical genetic matrix, 2015).
Hit rate of the full screen: of about 5,500 compounds, about 2,000 (36%) were called active. About 18% were inconclusive and are not listed. No stated cut-off is given here; in the data, active means normalized growth mostly below about 0.91 (no sharp cut-off); inconclusive means no clear call, values can overlap the other calls; inactive means mostly above about 0.92. Some of the results follow.

Assay: chemical genetic growth profiling, strain panel (AID 1159580);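 further: tested at 20 µM; growth read once vehicle control cultures reached saturation at 30 °C; 1 = growth at the plate median or of vehicle wells; lower values mean less growth of the strain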
Conditions: growth OD

Measured: normalized growth

O=c1cccc2n1C[C@H]1CNCC2C1
inactive: S. cerevisiae deletion strains, locus YJR043C, strain POL32, active compounds read low 1.01 | S. cerevisiae deletion strains, locus YJR066W, strain TOR1, active compounds read low 0.988 | S. cerevisiae deletion strains, locus YKL009W, strain mrt4, active compounds read low 1.02 | S. cerevisiae deletion strains, locus YKL068W, active compounds read low 0.98 | S. cerevisiae deletion strains, locus YKL085W, strain MDH1 (second series), active compounds read low 1 | S. cerevisiae deletion strains, locus YKL085W, strain MDH1, active compounds read low 1 | S. cerevisiae deletion strains, locus YKL160W, strain elf1, active compounds read low 0.984 | S. cerevisiae deletion strains, locus YKR001C, strain vps1, active compounds read low 0.964 | S. cerevisiae deletion strains, locus YKR026C, strain gcn3, active compounds read low 0.994 | S. cerevisiae deletion strains, locus YKR091W, strain srl3, active compounds read low 1.01 | S. cerevisiae deletion strains, locus YLL001W, strain dnm1, active compounds read low 0.95 | S. cerevisiae deletion strains, locus YLL026W, active compounds read low 1.01 | S. cerevisiae deletion strains, locus YLL041C, strain sdh2, active compounds read low 0.998 | S. cerevisiae deletion strains, locus YLR027C, strain aat2, active compounds read low 1 | S. cerevisiae deletion strains, locus YLR039C, strain RIC1, active compounds read low 1.01 | S. cerevisiae deletion strains, locus YLR058C, strain SHM2, active compounds read low 1.01 | S. cerevisiae deletion strains, locus YLR102C, strain apc9, active compounds read low 0.985 | S. cerevisiae deletion strains, locus YLR113W, strain HOG1, active compounds read low 0.979 | S. cerevisiae deletion strains, locus YLR221C, strain rsa3, active compounds read low 0.971 | S. cerevisiae deletion strains, locus YLR258W, strain gsy2, active compounds read low 0.982 | S. cerevisiae deletion strains, locus YLR262C, strain YPT6 (second series), active compounds read low 0.998 | S. cerevisiae deletion strains, locus YLR262C, strain YPT6, active compounds read low 1.01 | S. cerevisiae deletion strains, locus YLR268W, strain sec22, active compounds read low 0.971 | S. cerevisiae deletion strains, locus YLR320W, strain mms22, active compounds read low 0.974 | S. cerevisiae deletion strains, locus YLR330W, strain CHS5, active compounds read low 0.989 | S. cerevisiae deletion strains, locus YLR342W, strain FKS1 (second series), active compounds read low 1.04 | S. cerevisiae deletion strains, locus YLR342W, strain FKS1, active compounds read low 1.01 | S. cerevisiae deletion strains, locus YLR357W, strain rsc2, active compounds read low 1.09 | S. cerevisiae deletion strains, locus YLR370C, strain arc18, active compounds read low 0.99 | S. cerevisiae deletion strains, locus YLR371W, strain rom2, active compounds read low 0.976 | S. cerevisiae deletion strains, locus YLR384C, strain iki3, active compounds read low 1 | S. cerevisiae deletion strains, locus YLR418C, strain cdc73, active compounds read low 1.03 | S. cerevisiae deletion strains, locus YML016C, strain PPZ1, active compounds read low 1.01 | S. cerevisiae deletion strains, locus YML032C, strain rad52, active compounds read low 1.01 | S. cerevisiae deletion strains, locus YML120C, strain ndi1, active compounds read low 0.993 | S. cerevisiae deletion strains, locus YML124C, strain tub3, active compounds read low 0.995 | S. cerevisiae deletion strains, locus YMR058W, strain fet3, active compounds read low 1.01 | S. cerevisiae deletion strains, locus YMR078C, strain ctf18, active compounds read low 0.984 | S. cerevisiae deletion strains, locus YMR125W, strain sto1, active compounds read low 0.992 | S. cerevisiae deletion strains, locus YMR129W, active compounds read low 1 | S. cerevisiae deletion strains, locus YMR205C, strain PFK2, active compounds read low 0.994 | S. cerevisiae deletion strains, locus YMR223W, strain ubp8, active compounds read low 1.01 | S. cerevisiae deletion strains, locus YMR231W, strain pep5, active compounds read low 1.01 | S. cerevisiae deletion strains, locus YMR263W, strain SAP30, active compounds read low 1 | S. cerevisiae deletion strains, locus YMR307W, strain GAS1, active compounds read low 1.07 | S. cerevisiae deletion strains, locus YNL067W, strain RPL9B, active compounds read low 1.01 | S. cerevisiae deletion strains, locus YNL071W, strain lat1, active compounds read low 1.01 | S. cerevisiae deletion strains, locus YNL153C, strain GIM3, active compounds read low 1.03 | S. cerevisiae deletion strains, locus YNL183C, strain NPR1, active compounds read low 0.987 | S. cerevisiae deletion strains, locus YNL209W, strain ssb2, active compounds read low 1.01 | S. cerevisiae deletion strains, locus YNL233W, strain BNI4, active compounds read low 1.03 | S. cerevisiae deletion strains, locus YNL248C, strain rpa49, active compounds read low 1.09 | S. cerevisiae deletion strains, locus YNL250W, strain rad50, active compounds read low 0.929 | S. cerevisiae deletion strains, locus YNL271C, strain bni1, active compounds read low 0.988 | S. cerevisiae deletion strains, locus YNL298W, strain CLA4, active compounds read low 1.01 | S. cerevisiae deletion strains, locus YNL307C, strain MCK1, active compounds read low 0.983 | S. cerevisiae deletion strains, locus YNL322C, strain KRE1 (second series), active compounds read low 1 | S. cerevisiae deletion strains, locus YNR049C, strain mso1, active compounds read low 1 | S. cerevisiae deletion strains, locus YNR052C, strain pop2, active compounds read low 1.01 | S. cerevisiae deletion strains, locus YOL006C, strain TOP1, active compounds read low 1.02 | S. cerevisiae deletion strains, locus YOL012C, strain htz1 1.03 | S. cerevisiae deletion strains, locus YOL147C, strain pex11, active compounds read low 0.998 | S. cerevisiae deletion strains, locus YOR001W, strain rrp6, active compounds read low 0.987 | S. cerevisiae deletion strains, locus YOR061W, strain CKA2, active compounds read low 1.01 | S. cerevisiae deletion strains, locus YOR069W, strain VPS5, active compounds read low 0.999 | S. cerevisiae deletion strains, locus YOR070C, strain gyp1, active compounds read low 0.998 | S. cerevisiae deletion strains, locus YOR080W, strain dia2, active compounds read low 1 | S. cerevisiae deletion strains, locus YOR083W, strain WHI5, active compounds read low 0.991 | S. cerevisiae deletion strains, locus YOR106W, strain vam3, active compounds read low 1.01 | S. cerevisiae deletion strains, locus YOR136W, strain idh2, active compounds read low 0.994 | S. cerevisiae deletion strains, locus YOR144C, strain elg1, active compounds read low 1 | S. cerevisiae deletion strains, locus YOR184W, strain ser1, active compounds read low 0.996 | S. cerevisiae deletion strains, locus YOR231W, strain MKK1, active compounds read low 1.02 | S. cerevisiae deletion strains, locus YOR265W, strain rbl2, active compounds read low 1.01 | S. cerevisiae deletion strains, locus YOR270C, strain vph1, active compounds read low 1.05 | S. cerevisiae deletion strains, locus YOR290C, strain snf2, active compounds read low 0.958 | S. cerevisiae deletion strains, locus YOR316C, strain cot1, active compounds read low 0.994 | S. cerevisiae deletion strains, locus YPL051W, strain arl3, active compounds read low 1 | S. cerevisiae deletion strains, locus YPL078C, strain atp4, active compounds read low 0.997 | S. cerevisiae deletion strains, locus YPL106C, strain sse1, active compounds read low 0.957 | S. cerevisiae deletion strains, locus YPL240C, strain hsp82, active compounds read low 0.993 | S. cerevisiae deletion strains, locus YPL241C, strain CIN2, active compounds read low 1 | S. cerevisiae deletion strains, locus YPL256C, strain CLN2, active compounds read low 1.07 | S. cerevisiae deletion strains, locus YPR119W, strain clb2, active compounds read low 0.981 | S. cerevisiae deletion strains, locus YPR141C, strain kar3, active compounds read low 0.982 | S. cerevisiae deletion strains, locus YPR163C, strain tif3, active compounds read low 0.993 | S. cerevisiae deletion strains, locus YPR167C, strain met16, active compounds read low 0.98 | S. cerevisiae deletion strains, strain wtn01, active compounds read low 0.958 | S. cerevisiae strains, strain wild type, active compounds read low 1.01
